Structures can show the parent of a compound that is named as a salt. ± gives the standard deviation of the averaged measurements.
How the values were obtained:
[1] = tested on: Saccharomyces cerevisiae BY4741 SeMeCo community; assay: mean cell size (pixel area) (pixels); higher = larger cells; settings: 10 µM; 24 h; SM minimal medium
Summary of the method: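 Drug was acoustically predosed into 384-well plates to a final 10 µM in SM medium, and each well received 70 µl of Saccharomyces cerevisiae BY4741 diluted to OD600 = 0.3 from an overnight preculture at OD600 = 1.0. This four-plasmid fluorescent community carries one fluorescent marker per plasmid, and each plasmid complements one auxotrophy. After 24 h, the cells were fixed with paraformaldehyde and imaged by automated confocal microscopy, and Harmony analysis yielded mean cell pixel area per well. Each value is averaged over 3 replicates. Same SeMeCo high-content imaging drug screen: Selleck FDA-approved drugs at 10 µM, 24 h in SM medium, 384-well plates, 3 replicates.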

[2] = tested on: Saccharomyces cerevisiae BY4741 SeMeCo community; assay: z-score of prototroph abundance vs DMSO median; higher = larger share of this subpopulation than in DMSO controls; settings: 10 µM; 24 h; SM minimal medium; subpopulation (auxotrophy): Prototroph
Summary of the method: (§1)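 Scoring was based on each subpopulation's abundance, expressed as a z-score against the vehicle-well median. A Saccharomyces cerevisiae BY4741 community with four plasmids, each restoring one auxotrophy and encoding a distinct fluorescent protein, was pre-grown overnight to OD600 1.0, diluted to 0.3, and added at 70 µl to 384-well plates acoustically predosed with library drugs (10 µM final). It then grew 24 h in minimal SM medium before paraformaldehyde fixation and automated confocal microscopy, with single-auxotroph fluorescent strains setting thresholds and autofluorescence correction.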

[3] = tested on: Saccharomyces cerevisiae BY4741 SeMeCo community; assay: z-score of subpopulation abundance vs DMSO median, subpopulation auxotrophic for M; higher = larger share of this subpopulation than in DMSO controls; settings: 10 µM; 24 h; SM minimal medium; subpopulation (auxotrophy): M
Summary of the method: as §1

[4] = tested on: Saccharomyces cerevisiae BY4741 SeMeCo community; assay: z-score of subpopulation abundance vs DMSO median, subpopulation auxotrophic for L; higher = larger share of this subpopulation than in DMSO controls; settings: 10 µM; 24 h; SM minimal medium; subpopulation (auxotrophy): L
Summary of the method: as §1

[5] = tested on: Saccharomyces cerevisiae BY4741 SeMeCo community; assay: z-score of subpopulation abundance vs DMSO median, subpopulation auxotrophic for U; higher = larger share of this subpopulation than in DMSO controls; settings: 10 µM; 24 h; SM minimal medium; subpopulation (auxotrophy): U
Summary of the method: as §1

[6] = tested on: Saccharomyces cerevisiae BY4741 SeMeCo community; assay: z-score of subpopulation abundance vs DMSO median, subpopulation auxotrophic for H; higher = larger share of this subpopulation than in DMSO controls; settings: 10 µM; 24 h; SM minimal medium; subpopulation (auxotrophy): H
Summary of the method: as §1

[7] = tested on: Saccharomyces cerevisiae BY4741 SeMeCo community; assay: z-score of subpopulation abundance vs DMSO median, subpopulation auxotrophic for LU; higher = larger share of this subpopulation than in DMSO controls; settings: 10 µM; 24 h; SM minimal medium; subpopulation (auxotrophy): LU
Summary of the method: as §1

[8] = tested on: Saccharomyces cerevisiae BY4741 SeMeCo community; assay: z-score of subpopulation abundance vs DMSO median, subpopulation auxotrophic for LM; higher = larger share of this subpopulation than in DMSO controls; settings: 10 µM; 24 h; SM minimal medium; subpopulation (auxotrophy): LM
Summary of the method: as §1

[9] = tested on: Saccharomyces cerevisiae BY4741 SeMeCo community; assay: z-score of subpopulation abundance vs DMSO median, subpopulation auxotrophic for HM; higher = larger share of this subpopulation than in DMSO controls; settings: 10 µM; 24 h; SM minimal medium; subpopulation (auxotrophy): HM
Summary of the method: as §1

[10] = tested on: Saccharomyces cerevisiae BY4741 SeMeCo community; assay: z-score of subpopulation abundance vs DMSO median, subpopulation auxotrophic for HU; higher = larger share of this subpopulation than in DMSO controls; settings: 10 µM; 24 h; SM minimal medium; subpopulation (auxotrophy): HU
Summary of the method: as §1

[11] = tested on: Saccharomyces cerevisiae BY4741 SeMeCo community; assay: z-score of subpopulation abundance vs DMSO median, subpopulation auxotrophic for HL; higher = larger share of this subpopulation than in DMSO controls; settings: 10 µM; 24 h; SM minimal medium; subpopulation (auxotrophy): HL
Summary of the method: as §1

[12] = tested on: Saccharomyces cerevisiae BY4741 SeMeCo community; assay: z-score of subpopulation abundance vs DMSO median, subpopulation auxotrophic for HLU; higher = larger share of this subpopulation than in DMSO controls; settings: 10 µM; 24 h; SM minimal medium; subpopulation (auxotrophy): HLU
Summary of the method: as §1

[13] = tested on: Saccharomyces cerevisiae BY4741 SeMeCo community; assay: z-score of subpopulation abundance vs DMSO median, subpopulation auxotrophic for HLM; higher = larger share of this subpopulation than in DMSO controls; settings: 10 µM; 24 h; SM minimal medium; subpopulation (auxotrophy): HLM
Summary of the method: as §1

[14] = tested on: Saccharomyces cerevisiae BY4741 SeMeCo community; assay: z-score of subpopulation abundance vs DMSO median, subpopulation auxotrophic for HUM; higher = larger share of this subpopulation than in DMSO controls; settings: 10 µM; 24 h; SM minimal medium; subpopulation (auxotrophy): HUM
Summary of the method: as §1

[15] = tested on: Saccharomyces cerevisiae BY4741 SeMeCo community; assay: z-score of subpopulation abundance vs DMSO median, subpopulation auxotrophic for LUM; higher = larger share of this subpopulation than in DMSO controls; settings: 10 µM; 24 h; SM minimal medium; subpopulation (auxotrophy): LUM
Summary of the method: as §1

[16] = tested on: Saccharomyces cerevisiae BY4741 SeMeCo community; assay: z-score of subpopulation abundance vs DMSO median, subpopulation auxotrophic for HLUM; higher = larger share of this subpopulation than in DMSO controls; settings: 10 µM; 24 h; SM minimal medium; subpopulation (auxotrophy): HLUM
Summary of the method: as §1

[17] = tested on: Saccharomyces cerevisiae BY4741 SeMeCo community; assay: z-score of subpopulation abundance vs DMSO median, subpopulation auxotrophic for UM; higher = larger share of this subpopulation than in DMSO controls; settings: 10 µM; 24 h; SM minimal medium; subpopulation (auxotrophy): UM
Summary of the method: as §1

Row | SMILES | mean cell size [1] | z-score of prototroph abundance [2] | z-score of subpopulation abundance [3] | z-score of subpopulation abundance [4] | z-score of subpopulation abundance [5] | z-score of subpopulation abundance [6] | z-score of subpopulation abundance [7] | z-score of subpopulation abundance [8] | z-score of subpopulation abundance [9] | z-score of subpopulation abundance [10] | z-score of subpopulation abundance [11] | z-score of subpopulation abundance [12] | z-score of subpopulation abundance [13] | z-score of subpopulation abundance [14] | z-score of subpopulation abundance [15] | z-score of subpopulation abundance [16] | z-score of subpopulation abundance [17]
1 | O=C(Cn1ccnc1[N+](=O)[O-])NCc1ccccc1 [Benznidazole] | 12.49 ± 0.12 | 0.22 | -0.28 | 0.22 | 0.63 | -0.18 | -0.43 | 0.19 | -0.4 | -0.83 | 0.08 | -0.74 | -0.65 | -0.52 | 0.15 | -0.21 | 
2 | Cc1onc(-c2c(Cl)cccc2Cl)c1C(=O)N[C@@H]1C(=O)N2[C@@H]1SC(C)(C)[C@@H]2C(=O)O [Dicloxacillin Sodium] | 12.4 ± 0.18 | 0.04 | -0.23 | 1.32 | -0.31 | 0.19 | 0.85 | 0.35 | -0.31 | -0.23 | -0.68 | -0.51 | -0.56 | -0.11 | 0.88 | 1.07 | 
3 | Cc1ccc(Sc2ccccc2N2CCNCC2)c(C)c1 | 12.22 ± 0.086 | 0.66 | -0.9 | -0.27 | -0.43 | -0.02 | -0.09 | -0.55 | -0.62 | -0.76 | -0.11 | 0.19 | -0.35 | -0.46 | -0.73 | -0.16 | -0.97
4 | CO[C@@H]1[C@H](OC(=O)/C=C/C=C/C=C/C=C/C(=O)O)CC[C@]2(CO2)[C@H]1[C@@]1(C)O[C@@H]1CC=C(C)C [Fumagillin] | 12.24 ± 0.059 | -1.67 | -0.12 | 1.24 | 0.58 | 1.11 | 1.51 | 2.31 | 1.85 | 1.17 | 1.92 | 2.31 | 1.1 | 0.96 | 2.33 | 1.71 | 
5 | CN(C)CC(c1ccc(O)cc1)C1(O)CCCCC1 (centres undefined) [Desvenlafaxine] | 12.4 ± 0.27 | 0.76 | -0.95 | -0.35 | 0.57 | -0.84 | -0.16 | -0.57 | -1.06 | -0.26 | -0.75 | -1.12 | -0.85 | -0.85 | -0.64 | -0.91 | 
6 | N=C(N)NC(=N)N1CCOCC1 [Moroxydine HCl] | 12.4 ± 0.078 | 0.31 | -0.15 | -0.09 | 0.43 | -0.19 | 0.31 | 0.58 | -0.15 | -0.45 | -0.09 | 0.08 | -0.37 | -0.28 | 0.38 | -0.61 | 
7 | O=C(O)Cc1ccccc1Nc1c(Cl)cccc1Cl [Diclofenac Diethylamine] | 12.66 ± 0.1 | 2.27 | -0.07 | 0.07 | -1.34 | -1.31 | -0.75 | -0.51 | -0.49 | -1.85 | -1.1 | -0.36 | -0.26 | -1.96 | -1.21 | 0 | -1.81
8 | C[C@@H](c1nc(-c2ccc(C#N)cc2)cs1)[C@](O)(Cn1cncn1)c1cc(F)ccc1F [Isavuconazole] | 11.95 ± 0.079 | -10.4 | -1.83 | -0.71 | -1.5 | 15.6 | 0.81 | 1.61 | 8.09 | 8.91 | 9.84 | 6.83 | 15.5 | 10.4 | 7.48 | 13.5 | 13.4
9 | CC[N+](C)(C)c1cccc(O)c1 [Edrophonium chloride] | 12.28 ± 0.12 | -0.67 | 0.34 | -0.53 | 1.2 | -1.41 | 1.17 | -0.05 | -0.15 | -0.07 | -0.46 | -0.56 | -0.47 | 0.76 | 0.48 | 0.62 | 0.7
10 | CCCN(CCC)CCc1cccc2c1CC(=O)N2 [Ropinirole HCl] | 12.4 ± 0.22 | -0.81 | -0.4 | 1.95 | 0.26 | -0.16 | 1.24 | 0.91 | 0.44 | 0.41 |  | 1.05 | -0.19 | 0.58 | 1.74 | 0.64 | 0.06
11 | O=c1ccc2cc(O)c(O)cc2o1 [Esculetin] | 12.7 ± 0.16 | 2.22 | 5.32 | 1.75 | -7.81 | 3.92 | -7.32 | 3.28 | 3.75 | -7.17 |  | -3.44 | 1.67 | -4.69 | -3.61 | -0.38 | -8.53
12 | CC(=O)[O-].[K+] [Potassium acetate] | 12.5 ± 0.15 | 0.52 | -0.39 | -0.45 | -0.46 | -0.01 | -0.01 | -0.98 | -0.29 | 0.19 | 0.08 | -0.71 | -0.9 | -0.43 | -0.06 | -0.44 | -0.51
13 | O=C(Cn1cnnn1)N[C@@H]1C(=O)N2C(C(=O)O)=C(CSc3nncs3)CS[C@H]12 [Ceftezole] | 12 ± 0.2 | 0.89 | -1.1 | -0.41 | 0.9 | -1.12 | 0.9 | -0.52 | -1.26 | -0.51 | -0.41 | -0.25 | -0.2 | -1.25 | 0.28 | 0.55 | 
14 | CCN(CC)CC#CCOC(=O)C(O)(c1ccccc1)C1CCCCC1 (centres undefined) [Oxybutynin] | 12.5 ± 0.29 | -0.02 | -0.18 | -0.14 | 0.19 | -0.43 | -0.54 | -0.42 | -0.23 | 0.37 | -0.47 | -0.2 | -0.46 | 0.54 | -0.32 | 1 | 

— the supplement of paper PMC8975748
